This note sets out measurements from PubChem BioAssay.

Calls of active or inactive are those of the source.

This assay is described as follows: E. coli acrAB mutant growth effects, primary screen, E. coli filamentation inducers, strain DRC39, OD650, 48 h (AID 1179).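 Note: screen aims at cell division blockers that make cells filament.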 To be noted: E. coli DRC39 delta-acrAB growth, higher = more signal, called active from +8 up or from −8 down.
As for `CC(=O)NCCCC[C@@H]1NC(=O)[C@@H]2C[C@H](C(=O)NCCCCCNC(=O)CS)[C@H](c3cccc(OCCO)c3)N2C1=O`, the z-score is -0.171 (inactive).
In the case of `COc1ccccc1CN1C(=O)c2ccccc2[C@@]2(Cc3ccccc3N(CC(C)C)C2=O)[C@@H]1c1ccc(CO)cc1` it was -0.0353 (inactive); in that of `CC(CO)N1C(=O)[C@@H]2C3C(=O)OCCC/C=C\[C@H]3OC23C=CCN(C(C)(C)C)C(=O)[C@@H]13` (stereo not given in full), 0.956 (inactive); in that of `CC1(C)[C@@H]2CC(C(O)C3C=CC4C(=O)N(Cc5ccccc5)C(=O)C4N3n3cnnc3)=C[C@H]1C2` (stereo not given in full), 0.102 (inactive).
Regarding `O=C1C[C@@](C(=O)NC2CC2)(c2ccc([N+](=O)[O-])cc2)[C@@H](c2ccc(CO)cc2I)N1C1CCCCC1`, the z-score is -0.528 (inactive).
In the case of `NC(=O)NCC#Cc1ccc2c(c1)[C@]1(C(=O)N2)[C@H](C(=O)Nc2nc3ccccc3s2)[C@H]2C(=O)O[C@H](c3ccccc3)[C@H](c3ccccc3)N2[C@@H]1c1ccccc1OCCO` it was -0.728 (inactive).
Then `O=C1c2ccccc2[C@](Cc2ccccc2I)(C(=O)NCC(F)(F)F)[C@H](c2ccc(CO)cc2)N1Cc1ccccc1Cl`, with 0.53 (inactive); and `CCC[C@@H]1C[C@@]1(CCC)[C@@H](NS(=O)(=O)c1cccc2cccnc12)c1ccc(Cl)cc1`, with -0.0357 (inactive); and `CCCC[C@@H]1C[C@H]1[C@@H](NC(=O)c1ccco1)c1ccc(-c2ccccc2)cc1`, with -1.2 (inactive).
In the case of `Cc1ccc(S[C@]2(C(=O)NCCCN(C)C)CC(=O)N(Cc3cc(C(F)(F)F)cc(C(F)(F)F)c3)[C@@H]2c2ccc(CO)cc2)cc1` it was -0.339 (inactive); in that of `C=C[C@@H](COC(=O)OC(C)(C)C)N(Cc1ccc(OC)cc1)S(=O)(=O)c1ccc(Br)cc1`, -0.667 (inactive).
As for `COCCOC(=O)N1C(=O)[C@@]2(c3cc(C#CCC(C(=O)OC)C(=O)OC)ccc31)[C@H](C(=O)N1CCN(c3ncccn3)CC1)[C@H]1C(=O)O[C@H](c3ccccc3)[C@H](c3ccccc3)N1[C@@H]2c1ccccc1OCCO`, the z-score is 0.0336 (inactive).
Regarding `CN1C(=O)C2C=CC(C(O)c3ccccc3)N(N(c3ccccc3)c3ccccc3)C2C1=O` (stereo not given), the z-score was 0.139 (inactive).
As to `COc1ccc([Si](C)(C)[C@H]2[C@H](CC(=O)N3Cc4ccccc4C[C@H]3CO)O[C@@]3(C(=O)N(Cc4cccc(N5CCC5=O)c4)c4ccccc43)[C@@H]2C)cc1`, the z-score is 0.398 (inactive).
For `C=CCC(OC(C)=O)[C@@H]1[C@@H](N(Cc2ccc(-c3cccc(C(F)(F)F)c3)o2)C(=O)c2ccc(C)cc2)c2cc(OCCCO)ccc2N1C(=O)Cc1ccc2ccccc2c1` (stereo not given in full), the z-score was 0.409 (inactive).
In the case of `Oc1ccc2cc[n+](Cc3sc4ccccc4c3Cl)cc2c1` it was -0.952 (inactive); in that of `COC(=O)C(CC#Cc1ccc2c(c1)[C@]1(C(=O)N2)[C@H](c2ccc(OCCO)cc2)N2[C@H](c3ccccc3)[C@H](c3ccccc3)OC(=O)[C@H]2[C@@H]1C(=O)N1CCc2cc(OC)c(OC)cc2C1)C(=O)OC`, -0.182 (inactive).
In the case of `COc1ccc(CCNC(=O)[C@@]2(Sc3ccc(C)cc3)CC(=O)N(C(C)C)[C@@H]2c2ccc(CO)cc2I)cc1` it was -0.126 (inactive); in that of `CN(C)CCCC[C@@H]1NC(=O)[C@@H]2C[C@H](C(=O)NCCCCCCN)[C@H](c3cccc(OCCO)c3)N2C1=O`, -1 (inactive).
Turning to `C=CCN1C(=O)[C@]2(O[C@H](CCn3cc([C@H](O)c4ccccc4)nn3)[C@@H]([Si](C)(C)c3ccc(OC)cc3)[C@@H]2C)c2ccccc21`, the z-score is 0.169 (inactive).
In the case of `COC(=O)C(CC#Cc1ccc2c(c1)[C@]1(C(=O)N2)[C@H](C(=O)Nc2nc3ccccc3s2)[C@H]2C(=O)O[C@H](c3ccccc3)[C@H](c3ccccc3)N2[C@@H]1c1ccc(O)cc1)C(=O)OC` it was -0.169 (inactive).
In the case of `COc1cc2c(cc1O)C(c1cccs1)N(C)CC2` (stereo not given) it was 0.597 (inactive).
In the case of `C=CC[C@]1(C(=O)NCc2ccccc2)N=C(c2ccc(OCCCO)cc2)O[C@H]1c1ccccc1N=[N+]=[N-]` it was -0.822 (inactive); in that of `O=C(c1ccccc1)N1Cc2ccccc2C[C@@]2(COC(c3ccc(OCCCO)cc3)=N2)C1=O`, -0.564 (inactive); in that of `C=C[C@H](C)[C@@H](OC(=O)Nc1ccc(OC)cc1)c1ccc(O)c2ccccc12`, 0.525 (inactive).
Turning to `CCC(CC)C(O)C1C=CC2C(=O)NC(=O)C2N1Nc1ccc(Cl)cc1Cl` (stereo not given), the z-score was -0.459 (inactive).
In the case of `COc1ccc(C#Cc2ccc3c(c2)[C@]2(C(=O)N3)[C@H](c3ccccc3OCCO)N3[C@H](c4ccccc4)[C@H](c4ccccc4)OC(=O)[C@H]3[C@@H]2C(=O)Nc2nc3ccccc3s2)cc1` it was 0.132 (inactive); in that of `O=C(CS)NCCCCCCNC(=O)[C@@H]1C[C@@H]2C(=O)N[C@@H](Cc3ccccc3)C(=O)N2[C@@H]1c1cccc(OCCO)c1`, 0.0288 (inactive); in that of `CC(C)N1C(=O)c2ccccc2[C@](C)(C(=O)NCCN2CCOCC2)[C@@H]1c1ccc(CO)cc1`, -0.582 (inactive).
Then `CCCC=C(CCC)[C@@H](NC(=O)c1cccs1)c1ccc(C(F)(F)F)cc1`, with -0.262 (inactive).
For `C[N+](C)(C)CCCCNC(=O)[C@@H]1C[C@@H]2C(=O)N[C@@H](Cc3ccccc3)C(=O)N2[C@@H]1c1cccc(OCCO)c1`, the z-score is 1.31 (inactive).
Then `Cc1ccc(S[C@]2(C(=O)NC3CC3)CC(=O)N(Cc3ccccc3)[C@@H]2c2ccc(CO)cc2I)cc1`, with 0.753 (inactive).
As to `CCOC(=O)C1=C[C@@H](C(C)(C)C)N(S(=O)(=O)c2ccc(C)cc2)[C@H]1c1ccc(F)cc1`, the z-score is -0.791 (inactive).
With `COc1ccc(C(O)C2C=CC3C(=O)N(Cc4ccccc4)C(=O)C3N2n2cnnc2)cc1OCc1ccccc1` (stereo not given), the z-score is -0.48 (inactive).
In the case of `CC1CC/C=C\[C@H]2OC34C=CCN(C(C)(C)C)C(=O)[C@H]3N(CCO)C(=O)[C@@H]4C2C(=O)O1` (stereo not given in full), the z-score was -0.519 (inactive).
